The list is not random: actives were taken first. Their share in the collection is about 2.6%.
PfM18AAP inh-1 = PfM18AAP enzyme inhibition; actives 1.2% (n = 290,000); inhibition, % at 7.35 µM; recombinant PfM18AAP, H-Glu-NHMec fluorogenic cleavage;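 active = inhibition above the campaign mean inhibition over all tested compounds plus 3 SD, cut at about 28% in these data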;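 note: 0% = plate median of test compound wells and 100% = 2 mM ZnCl2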
Exocytosis inh = lytic granule exocytosis inhibition | actives 0.66% (n = 360,000) | TALL-104 LAMP-1 surface exposure, flow cytometry; cells stimulated with thapsigargin and PMA | AID 651702 | inhibition, % at 10 µM;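 active = inhibition above about 55%, limit read from the data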
ABHD5-PLIN5 inh = inhibitors of human ABHD5-perilipin-5 interaction; Q00G26+Q8WTS1; Split G. princeps luciferase complementation, luminescence, 4 h; inhibition, % at 4 µM; actives 0.78% (n = 360,000);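 active = inhibition above the mean inhibition across every tested compound plus 3 SD, cut at about 22% in these data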;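 note: 0% = DMSO only wells and the 100% control is not disclosed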
Platelet DG rel = platelet dense granule release activity; actives 0.22% (n = 300,000); AID 1663; inhibition, %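 (compounds screened at 7.5 µM in platelet-rich plasma)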; human platelet-rich plasma, SFLLRN dense granule ATP release, luminescence;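 active = mean replicate score, as percent of positive control, at or above 50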
Rce1 inh = yeast Ras-converting enzyme inhibition | Q03530 | yeast membranes, quenched prenylated peptide cleavage fluorescence | calls only | actives 0.27% (n = 290,000) | AID 2563;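 active = fall in fluorescence gain of 50% or more versus controls, with final raw signal at or below 3038400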;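 note: plate controls were neutral control wells for no effect and wells lacking membranes for full effect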
PfM18AAP inh-2 = PfM18AAP inhibition, confirmation. recombinant PfM18AAP, H-Glu-NHMec fluorogenic cleavage. AID 2170. inhibition, % at 7.35 µM. shares compounds with PfM18AAP inh-1. actives 28% (n = 2,400);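 active = mean inhibition over replicate wells above the hit cutoff set for the earlier primary screen, cut at about 29% in these data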;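 note: 0% = median of test compound wells and 100% = 2 mM ZnCl2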
CTSL1 confirm = counter-screen for PFM18AAP inhibitors: confirmation of human cathepsin L inhibitors | 2,400 tested, under 10 active | shares compounds with PfM18AAP inh-1 | AID 2178 | inhibition, % at 5.96 µM | purified cathepsin L1, Z-Leu-Arg-MCA fluorescence;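 active = average inhibition across replicates above the hit cutoff set in the earlier primary screen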;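 note: 0% = median of test compound wells and 100% = Z-Phe-Ala-diazomethylketone 1 µM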
Target sequence (P07711 whole entry, looked up): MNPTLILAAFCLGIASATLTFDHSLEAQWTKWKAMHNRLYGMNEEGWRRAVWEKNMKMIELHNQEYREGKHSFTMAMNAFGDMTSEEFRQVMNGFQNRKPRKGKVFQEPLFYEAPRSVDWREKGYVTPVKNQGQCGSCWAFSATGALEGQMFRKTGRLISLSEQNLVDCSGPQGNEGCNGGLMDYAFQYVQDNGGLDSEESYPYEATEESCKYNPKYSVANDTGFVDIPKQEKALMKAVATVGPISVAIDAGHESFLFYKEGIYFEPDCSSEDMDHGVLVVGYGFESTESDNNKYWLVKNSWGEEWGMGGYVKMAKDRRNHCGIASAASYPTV
An asterisk follows results filed as active; i = inactive; · = no result shown; + = active, no number.

SMILES	PfM18AAP inh-1	Exocytosis inh	ABHD5-PLIN5 inh	Platelet DG rel	Rce1 inh	PfM18AAP inh-2	CTSL1 confirm
Cc1c(O)ccc(/C=N/Nc2ncccc2[N+](=O)[O-])c1O	43*	-1	-1	63*	i	10	1
Oc1c(Br)cc(/C=N/Nc2nncc3ccccc23)cc1Br	33*	·	·	20	i	10	4
Cc1cc(C)c(NC(=O)CSc2nc3ncc(Br)cc3[nH]2)c(Cl)c1	-8	2	8	4	i	·	·
CCN(CCCNC(=O)C1CCC(=O)N1C1CCCC1)c1cccc(C)c1 (configuration not stated)	54*	-2	-6	8	i	-24	6
O=[N+]([O-])c1ccc(C=CC=Cc2ccccc2)cc1	·	2	-1	·	·	·	·
COc1ccc(C(O)(C(=O)NNc2ccc(C)cc2)c2cccs2)cc1 (configuration not stated)	42*	1	6	-2	i	-47	-1
O=c1[nH]c(=S)[nH]nc1Cc1ccccc1	38*	-1	3	-1	i	-30	-7
CCOC(=O)/C(=N/Nc1ccccc1)c1csc(Nc2ccccc2)n1	13	2	-4	-4	i	·	·
CN(C)C(=O)CSc1nnc(-c2ccc(F)cc2)c2ccccc12	2	-2	8	0	·	·	·
O=C(COc1ccc(Cl)cc1)Nc1nc(-c2ccncc2)cs1	35*	-4	3	23	i	-28	4
NC(=O)c1ccc(-n2nnnc2SCC(=O)c2ccc(O)c(O)c2)cc1	51*	0	7	-6	i	29*	-1
O=C(NNC(=S)Nc1ccccc1)c1ccncc1	7	-5	1	6	i	·	·
CCOc1ccc(OCC)c(NC(=O)C2CCN(S(=O)(=O)c3cccc4nonc34)CC2)c1	-4	2	-3	4	i	·	·
C#CCOCCOCCOCCNc1nc(N2CCN(C(=O)CCCCCCCCCCNC(=O)[C@H](CCCCN)n3cc(CCCC(=O)O)nn3)CC2)nc(N2CCN(C(=O)CCCCCCCCCCNC(=O)[C@H](CCCCN)n3cc(CCCC(=O)O)nn3)CC2)n1	·	-4	14	-12	i	·	·
c1ccc(NCn2cncn2)nc1	87*	-1	-5	-23	i	66*	3
CN(C)/C=C(/C(=O)c1ccc(Cl)cc1)n1cncn1	40*	-2	-1	1	i	0	2
NS(=O)(=O)c1ccc(NC(=O)C2(c3ccccc3)CCCC2)cc1	-2	2	-2	2	i	·	·
COc1ccc(N2C(=O)/C(=C\c3ccco3)N=C2SCC(=O)N(C(C)C)C(C)C)cc1Cl	-9	-4	-4	-15	i	·	·
O=C(NNc1nc2ccccc2s1)C1CC1	56*	1	1	0	i	24	-3
Cc1sc2ncnc(Nc3ccc(N4CCOCC4)cc3)c2c1-c1ccccc1	-1	-3	-6	0	i	·	·
CN(c1ccccc1)c1ccc(/C=N/NC(=O)CC#N)cc1	36*	-5	-13	-14	+	-33	9
COc1cc2sc3ccc(C#CC4(O)CCCCC4)cc3c(=O)c2cc1OC	·	-1	-11	56*	i	·	·
Cc1cnc(SCCc2ccncc2)nc1C	62*	·	·	2	i	-8	-1
C[C@@H]1Cc2[nH][nH]c(=O)c2[C@H](c2ccc(Cl)cc2)O1	·	-3	-4	·	·	·	·
Nc1c(S(=O)(=O)c2cccc(Cl)c2)c2nc3ccccc3nc2n1/N=C/c1ccc(O)c(O)c1	44*	·	·	5	i	12	-4
SMILES	PfM18AAP inh-1	Exocytosis inh	ABHD5-PLIN5 inh	Platelet DG rel	Rce1 inh	PfM18AAP inh-2	CTSL1 confirm
COC(=O)COc1ccc(/C=C2/NC(=O)N(CC(=O)OC)C2=O)cc1	-2	1	1	4	i	·	·
CNCc1ccccc1Sc1cccc2ccccc12	1	12	15	0	i	·	·
O=S(=O)(Nc1ncn[nH]1)c1ccc(Cl)cc1	59*	-1	-1	33	i	·	·
CC(=O)Oc1ccc2c(=O)c(Oc3ccccc3)coc2c1OC(C)=O	33*	1	-7	-14	i	2	0
N#Cc1ccccc1NCc1ccccc1	0	-2	0	15	i	·	·
COCCCn1c(C23CC4CC(CC(C4)C2)C3)n[nH]c1=S	14	-5	2	-2	i	·	·
CCCCOC(=O)Nc1ccc(S(=O)(=O)Nn2cnnc2)cc1	50*	-3	1	1	i	50*	0
COc1cc([N+](=O)[O-])ccc1NC(=S)Nn1cnnc1	84*	6	-7	5	i	71*	4

Screening results as filed in PubChem.
